Test results taken from PubChem BioAssay (NCI).
This is part of a sample that, as a whole, favours compounds with a hit. Of some 83,000 tested, about 20% had one in any assay.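 Plates (96-well) were seeded with cells, treated with compound at one concentration, and incubated for 48 hours before percent growth was determined.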 Unmarked numbers belong to inactive results. The source made the active and inactive calls.

test system: RPMI-8226 leukemia; test: NCI-60 one-dose screen, 48 h (100 = growth as untreated, 0 = no growth, -100 = all killed); details: 10 µM unless noted
Method: Growth inhibition of the RPMI-8226 human tumor cell line is measured as a screen for anti-cancer activity. Cells are grown in 96 well plates and exposed to the test compound for 48 hours. Compounds are tested at a single concentration, which is 10^-5 M for most compounds. The reported endpoint is percent growth (GI% or GIPRCNT), where numbers from 0 - 100% represent growth inhibition, and numbers from -100% - 0 represent cell death. For example, a value of 40 represents 60% growth inhibition. A value of 0 means no net growth occurred over the course of the experiment. A value of -40 indicates 40% of cells at the beginning of the experiment died by the end of the experiment. A value of -100 means all cells are dead at the end of the experiment.
NCI-60 Human Tumor Cell Lines Screen was performed using the standard one-dose NCI protocol, which is described in more detail at https://dtp.cancer.gov/discovery_development/nci-60/default.htm.
Compounds with GIPRCNT values below 10 were considered active. Activity score was based on GIPRCNT using the following formula: […]
Score is 0 for GIPRCNT values of 100 or above, 50 for GIPRCNT values of 0, and 100 for GIPRCNT values of -100.

**Q.** For `CCOC(=O)C1C(=O)C=C(c2ccc(OC)cc2)CC1c1sc(N(C)Cc2ccccc2)nc1Cl` (stereo not given), which growth is on record?
**A.** The growth was 63.9%.

**Q.** `CC(C)(C)n1cc(-c2ccnc(NCCNS(=O)(=O)c3ccc(C(F)(F)F)cc3)c2)c(-c2cccc(O)c2)n1` was tested. Which growth did it give?
**A.** The growth was 4.88% (active).

**Q.** `CN1CCN(Cc2ccc(NC(=O)c3nc4ccc5[nH]ncc5c4c4c3CCC4)cc2C(F)(F)F)CC1` was tested. Which growth did it give?
**A.** The growth was -37% (active).

**Q.** With `FC(F)(F)c1cccc(-c2cn3c(ccc4ccccc43)n2)c1` as the molecule, how does the growth read?
**A.** Its growth is 94.4%.

**Q.** How did the growth turn out when `CCOC(=O)C1CCNC(=O)C1=O` (stereo not given) was run?
**A.** Its growth is 96.8%.

**Q.** With `O=C1/C(=C/c2ccc(Cl)cc2)CN(Cc2cn(CCNc3ccnc4cc(Cl)ccc34)nn2)C/C1=C\c1ccc(Cl)cc1` as the molecule, how does the growth read?
**A.** The growth was -22% (active).

**Q.** Which growth does the source give for `CC(=O)Nc1ccc(/C=C/C(=O)c2ccccc2)cc1` here?
**A.** Its growth is -8.05% (active).

**Q.** Which growth does the source give for `Nc1nc(Nc2cc(Cl)cc(Cl)c2)nn1S(=O)(=O)c1ccc2ccccc2c1` here?
**A.** Its growth is 66.5%.

**Q.** With `CCO/C=N/C1=C(C#N)C(c2ccc(Cl)cc2)c2c(c3ccc(C)cc3[nH]c2=O)O1` (stereo not given) as the molecule, how does the growth read?
**A.** Its growth is 30.2%.

**Q.** `O=C(CSc1nc2ccccc2[nH]1)Nc1ccc(-c2nc3ccccc3s2)c(Cl)c1` was tested. Which growth did it give?
**A.** The growth was 28.9%.

**Q.** For `CC(C)(C)n1cc(-c2ccnc(NCCCNS(=O)(=O)c3ccccc3)c2)c(-c2cccc(O)c2)n1`, which growth is on record?
**A.** Its growth is 10.5%.

**Q.** With `C=C(C)[C@@H]1C[C@@H]2Cc3cc(F)ccc3N1O2` as the molecule, how does the growth read?
**A.** Its growth is 65.2%.

**Q.** With `CC1=C(C#N)C(=O)NC(C)C1` (stereo not given) as the molecule, how does the growth read?
**A.** Its growth is 105%.

**Q.** Which growth does the source give for `CC(C)CSc1nc(NN)c(C#N)c(-c2ccc(F)cc2)n1` here?
**A.** The growth was 61.2%.

**Q.** Which growth does the source give for `CC[N+](CC)=c1cc2oc3cc(N(C)C)ccc3nc-2cc1C` here?
**A.** Its growth is 45.3%.

**Q.** Which growth does the source give for `CCc1cnc(=S)n(-c2ccccc2)c1` here?
**A.** The growth was 119%.

**Q.** `CC(=O)OC[C@]12CC[C@H]3[C@@H](C[C@H]4O[C@]45CC=CC(=O)[C@]35C)[C@]1(O)CC[C@@]2(O)[C@@](C)(O)C1CC(C)=C(C)C(=O)O1` (stereo not given in full) was tested. Which growth did it give?
**A.** Its growth is -19.6% (active).

**Q.** How did the growth turn out when `COc1ccc(C(=O)c2cc(OC)c(OC)c(OC)c2OC)cc1O` was run?
**A.** Its growth is 44.7%.

**Q.** With `CCOC(=O)c1c(NS(=O)(=O)c2ccc(C)cc2)sc2c1CCC1(C2)OCCO1` as the molecule, how does the growth read?
**A.** Its growth is 86.7%.

**Q.** How did the growth turn out when `Cc1ccc(-c2nc(C#N)c(S(=O)(=O)n3nc(-c4ccccc4)cc3N)o2)cc1` was run?
**A.** The growth was 83.4%.

**Q.** `COc1ccc(CCNC2=CC(=O)CCC2)cc1OC` was tested. Which growth did it give?
**A.** The growth was 107%.

**Q.** Which growth does the source give for `OC(c1cc2cc(Br)ccc2c2cc(Br)ccc12)C1CCCCN1` (stereo not given) here?
**A.** Its growth is -38.9% (active).

**Q.** With `Cc1ccc(S(=O)(=O)NCCNc2nccc(-c3c(-c4cccc(N)c4)nc4sccn34)n2)cc1` as the molecule, how does the growth read?
**A.** Its growth is 74.7%.

**Q.** `CCC(C)/C(=C\C#N)NCCCN/C(=C/C#N)C(C)CC` (stereo not given) was tested. Which growth did it give?
**A.** Its growth is 88.7%.

**Q.** `CN(C)c1cccc2c(S(=O)(=O)/N=C(\N)Nc3nc4ccccc4s3)cccc12` was tested. Which growth did it give?
**A.** The growth was 62%.

**Q.** With `C=C(C)[C@@H]1C[C@@H]2Cc3cc(Cl)ccc3N1O2` as the molecule, how does the growth read?
**A.** Its growth is 83.2%.

**Q.** Which growth does the source give for `COC(=O)C(Sc1ccc(Cl)cc1)C1SC(=S)N(Cc2ccccc2)C1=O` (stereo not given) here?
**A.** Its growth is 84.6%.

**Q.** Which growth does the source give for `C/C=C/C1=CN2C(=O)c3cc(OC4OC(C)C(NC)C(C)(O)C4O)c(C)cc3N=C[C@@H]2C1` (stereo not given in full) here?
**A.** The growth was 4.62% (active).

**Q.** Which growth does the source give for `COc1ccc(-c2cnoc2-c2ccc(OC)cc2O)cc1` here?
**A.** The growth was 49.6%.

**Q.** For `CCN1CCN(c2nc(NNC(=O)c3ccccc3)nc(N3CCN(C(c4ccccc4)c4ccccc4)CC3)n2)CC1`, which growth is on record?
**A.** Its growth is 42%.

**Q.** How did the growth turn out when `COc1ccc(NC(=O)c2cc(OC)c(OC)c(OC)c2)cc1O` was run?
**A.** The growth was 51.8%.

**Q.** `CCOC(=O)NNC(=S)Nc1ccccc1` was tested. Which growth did it give?
**A.** Its growth is 105%.

**Q.** How did the growth turn out when `CCCCCCCCCCCCNC(=O)[C@H]1CSC(c2ccsc2)N1` (stereo not given in full) was run?
**A.** The growth was 34.3%.

**Q.** With `COc1ccc(OC)c(/C=C2\Oc3cc(OCCCN4CCCC4)ccc3C2=O)c1` as the molecule, how does the growth read?
**A.** Its growth is 77.7%.

**Q.** Which growth does the source give for `CN(C[C@H]1Cc2c(cccc2N2CCN(Cc3ccccn3)CC2)CN1)[C@H]1CCCc2cccnc21` here?
**A.** Its growth is 64.5%.

**Q.** Which growth does the source give for `CCOC(=O)c1ccc(NC(=O)N2CC(C)OC(C)C2)cc1` (stereo not given) here?
**A.** Its growth is 63.1%.

**Q.** `CN1CCN(CCCOc2ccc3nc(Nc4ccc(Cl)c(C(F)(F)F)c4)ccc3c2)CC1` was tested. Which growth did it give?
**A.** Its growth is 18.1%.

**Q.** For `OCc1ncc(-c2ccccc2)s1`, which growth is on record?
**A.** Its growth is 87.6%.

**Q.** `COc1ccc2[nH]c(=O)c(/C=N/Nc3nc(-c4ccccc4)cs3)c(O)c2c1` was tested. Which growth did it give?
**A.** Its growth is 70.6%.

**Q.** Which growth does the source give for `O=[N+]([O-])c1cc(S(=O)(=O)Oc2ccccc2)ccc1Cl` here?
**A.** Its growth is 17%.
